Measurements reported in ChEMBL document CHEMBL3433997, “St. Jude Leishmania screening dataset” (2016).

Columns and labels:
Assay type in all cases: functional
[1] = target: Solute carrier family 2, facilitated glucose transporter member 1 (Homo sapiens) (UniProt P11166); assay: ST_JUDE_LEISH: Cytotoxicity at 2uM final concentration against transgenic Leishmania Mexicana promastigotes LmGLUT1 that are glucose transport deficient and complemented with the human glucose transporter GLUT1. Activity is measured by DNA content using SYBR green in vitro
[2] = target: Hexose transporter 1 (Plasmodium falciparum) (UniProt O97467); assay: ST_JUDE_LEISH: Cytotoxicity at 2uM final concentration against transgenic Leishmania Mexicana promastigotes LmPfHT that are glucose transport deficient and complemented with the Plasmodium falciparum hexose transporter. Activity is measured by DNA content using SYBR green in vitro
[3] = target: Glucose transporter (Leishmania mexicana) (UniProt O61059); assay: ST_JUDE_LEISH: Cytotoxicity at 2uM final concentration against transgenic Leishmania Mexicana promastigotes LmGT2 that are glucose transport deficient and complemented with the L. Mexicana glucose transporter 2. Activity is measured by DNA content using SYBR green in vitro

Solute carrier family 2, facilitated glucose transporter member 1 (Homo sapiens), sequence (P11166 whole entry): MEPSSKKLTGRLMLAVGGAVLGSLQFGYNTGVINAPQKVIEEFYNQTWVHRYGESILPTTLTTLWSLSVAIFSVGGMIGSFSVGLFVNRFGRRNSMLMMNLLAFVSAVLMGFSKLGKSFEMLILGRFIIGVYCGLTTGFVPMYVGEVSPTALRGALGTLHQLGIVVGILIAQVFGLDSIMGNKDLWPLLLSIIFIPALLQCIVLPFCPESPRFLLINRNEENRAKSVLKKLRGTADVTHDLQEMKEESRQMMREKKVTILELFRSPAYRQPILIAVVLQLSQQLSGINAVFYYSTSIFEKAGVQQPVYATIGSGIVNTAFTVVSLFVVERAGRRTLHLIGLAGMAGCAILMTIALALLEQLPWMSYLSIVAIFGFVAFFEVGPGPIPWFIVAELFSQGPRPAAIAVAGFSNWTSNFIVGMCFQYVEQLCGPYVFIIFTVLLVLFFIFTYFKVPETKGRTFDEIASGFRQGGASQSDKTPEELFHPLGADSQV

SMILES | inhibition [1] [%] | inhibition [2] [%] | inhibition [3] [%]
CCN(CCCN1CCCCC1)c1cc(C)nc(Nc2ccc(Cl)c(C(F)(F)F)c2)n1 | 0.03 | -0.3 | -1.78
OCC1CCN(Cc2ccc(-c3cccc(-c4nc5ccccc5[nH]4)c3)cc2)CC1 | 1.15 | 1.08 | 3.83
CN1CCN(CC(=O)Nc2cccc(-c3cccc(-c4nc5cc(F)ccc5[nH]4)c3)c2)CC1 | 0.82 | 1.22 | 3.51
COc1ccc(C(=O)NC2CCN(c3ccnc4cc(Cl)ccc34)C2)cc1 (stereo not given) | 1.59 | 1.83 | 0.51
CCNC(=O)NC1CCN(Cc2c(-c3cccs3)nc3ccccc3c2C(=O)N[C@@H](C)C2CCCCC2)CC1 | 2.27 | 0.77 | -0.86
N#Cc1ccc2c(c1)CCN(CCC1CCC(NC(=O)c3cccc(-c4ccc(F)cc4)c3)CC1)CC2 (stereo not given) | 5.14 | 2.32 | 5.8
CNC(=O)Cc1ccc(C(=O)Nc2cccc(-c3cccc(-c4nc5cccc(C)c5[nH]4)c3)c2)cc1 | -2.05 | -0.87 | -1.69
Cc1cc(N(CCCN(C)C)Cc2cc(F)cc(F)c2)nc(Nc2ccc(Cl)cc2)n1 | -0.3 | 0.46 | 1.83
COc1cc(NC(=O)N2CCc3cc(OC)c(OCCN4CCCCC4)cc32)cc(C(F)(F)F)c1 | 12.9 | 12.7 | 9.77
CN(CCS(C)(=O)=O)Cc1ccc(-c2ccc3ncnc(Nc4ccc(OCc5cccc(F)c5)c(Cl)c4)c3c2)o1 | 2.97 | 0.92 | -0.85
CC1CCN(CC[C@H]2CCCN2S(=O)(=O)c2cccc(NC(=O)c3ccc(-c4ccc(Cl)cc4)o3)c2)CC1 | -0.33 | 1.69 | -0.14
Fc1ccc2[nH]c(-c3ccc(-c4ccc(CNCC5CCCO5)cc4)cc3)nc2c1 (stereo not given) | 12.4 | 11.2 | 7.73
CCN(CC)CCN(Cc1ccc(-c2ccc(C(F)(F)F)cc2)cc1)C(=O)Cn1c(SCc2ccc(F)cc2)cc(=O)c2ccccc21 | 1.74 | -0.14 | 1.57
COc1ccc(CNCc2cccc(-c3ccc(-c4nc5ccccc5[nH]4)cc3)c2)cc1 | 3.35 | 1.89 | 3.52
O=C(N[C@H]1CCN(Cc2ccc(OCCN3CCCC3)c3ccccc23)C1)c1ccc(Cl)c(Cl)c1 | 1.59 | 2.72 | -2.78
CCCC1N=C(N)N=C(N)N1c1ccc(C)cc1 (stereo not given) | 4.06 | 2.51 | 2.47
COc1cccc(CNC[C@@H](O)[C@H](Cc2ccccc2)NC(=O)c2cc(OC(C)C)cc(N3CCCCS3(=O)=O)c2)c1 | 0.5 | -0.88 | -0.67
NCC1(c2nc(-c3ccc(Cl)c(O)c3)c(-c3ccncc3)[nH]2)CCCCC1 | 3.72 | 2.75 | 0.55
O=C(Nc1ccc(Cl)cc1)c1cccc(S(=O)(=O)NC2CCN(CC3CCCCC3)C2)c1 (stereo not given) | 9.12 | 8.41 | 4.13
Cc1cc(NC2CCCC2)nc(Nc2ccccc2C)n1 | 12.6 | 7.5 | 4.09
Cc1cc(CNCCCCCCCNCc2ccc(-c3ccccc3)cc2)ccc1O | 0.67 | 1.76 | 1.05
CN(C)CCOc1cc(NC(=O)Nc2cccc3c(-c4ccncc4)cccc23)ccc1I | 4.55 | 3.67 | 4.12
O=C(c1cc(C(=O)Nc2ccc(F)cc2)c(=O)n(-c2ccc(F)cc2)c1)c1cc(Cl)ccc1O | 0.23 | 2.19 | 0.22
COc1ccc2cc(C(=O)Nc3ccc4c(c3)CCN(C3CCC3)CC4)ccc2c1 | -2.16 | 2 | 3.8

SMILES | inhibition [1] [%] | inhibition [2] [%] | inhibition [3] [%]
Cc1cc(N)nc2ccc(-c3ccc(CCN)cc3)cc12 | 2.07 | 3.64 | 0.96
O=C(Nc1ccc(-c2cccc(-c3nc4cc(F)ccc4[nH]3)c2)cc1)Nc1ccc(Cl)c(Cl)c1 | 3.29 | 1.92 | 3.36
CC(=O)Nc1ccc(CN(C)C2CCN(c3cc(NC(=O)c4cccc(C)c4)ccn3)CC2)cc1 | 2.4 | 3.41 | 2.5
FC(F)(F)c1ccc2[nH]c(-c3ccc(-c4cccc(CNCCN5CCNCC5)c4)cc3)nc2c1 | 0.53 | -0.94 | -1.87
CC(=O)Nc1nc(C(=O)Nc2cccc(-c3cccc(-c4nc5ccccc5[nH]4)c3)c2)cs1 | 12 | 15.6 | 6.57
c1ccc(CCNCc2ccc(-c3ccc(CNC4CCN(Cc5ccccc5)CC4)cc3)nc2)cc1 | 5.76 | 11.9 | 4.15
COCn1ccc2c3c(N)nc(N)nc3ccc21 | 0.07 | 6.21 | 2.32
CCc1cn(CCS(C)(=O)=O)c2ccc(C(=O)N[C@@H](Cc3ccccc3)[C@H](O)CNC(C)(C)CCCC(C)C)cc12 | 5.26 | 4.33 | 6.22
CC(=O)Nc1nc(C(=O)Nc2ccc(-c3ccc(-c4nc5cc(F)ccc5[nH]4)cc3)cc2)cs1 | 2.38 | -2.61 | -1.02
CCCCCCN1CCN(Cc2cccc(NC(=O)c3cc4ccccc4o3)c2)CC1 | 1.59 | 1.56 | 1.59
O=C(Nc1ccc(-c2nc3ccccc3[nH]2)cc1)C1CCCN(C2CCC2)C1 (stereo not given) | 19.8 | 14.7 | 8.04
CCc1ccc(NC(=O)c2cccc(CN3CCCN(CC4CCCCC4)CC3)c2)cc1 | 1.02 | 1.36 | -2.12
Nc1ncnc2cc(-c3cccc(S(N)(=O)=O)c3)sc12 | 0.46 | 3.15 | 5.9
Cc1noc(C)c1-c1cccc(CNCc2cccc(-c3ccc(-c4nc5cc(C(F)(F)F)ccc5[nH]4)s3)c2)c1 | 0.65 | 7.93 | 5.87
Cc1ccc(C)c2c1[nH]c1ccc(C3=NCCN3)cc12 | 0.89 | 1.39 | 1.4
O=C(/C=C/c1ccc([N+](=O)[O-])cc1)N1CCC(NS(=O)(=O)c2ccc(Br)cc2)CC1 | -0.08 | 1.13 | 1.17
CN1CCN(CCCNCc2ccc(Nc3nccc(Nc4ccc(Oc5ccccc5)cc4)n3)cc2)CC1 | 0.09 | 1.17 | 1.48
Cc1cc(N(C)C)nc(Nc2ccc(NC(=O)c3cccc(F)c3)cc2)n1 | 3.36 | 10.1 | 3.75
N#Cc1cccc(-c2nc(NCc3cccc(C(F)(F)F)c3)nn2-c2cccc(C(F)(F)F)c2)c1 | 1.68 | -0.35 | -0.56
COc1cc(Nc2nccc(NCC(O)c3ccc(C(F)(F)F)cc3)n2)cc(OC)c1OC (stereo not given) | 1.6 | 2.84 | 2.81
Nc1nc(N)c2c(Cc3ccc(Br)cc3)cccc2n1 | 2.61 | 4.39 | 3.75
COc1cccc2sc(Nc3nc(-c4ccccn4)cs3)nc12 | 0.13 | 1.96 | 2.52
CC1CN(c2cnn(Cc3ccc(NC(=O)Nc4cccc(C(F)(F)F)c4)cc3)c(=O)c2Cl)CC(C)N1 (stereo not given) | 3.97 | 3.35 | -1.12
Clc1ccc(OCc2ccccc2)c(-c2nc(-c3nc4ncc(Br)cc4[nH]3)cs2)c1 | 4.08 | 4.1 | 1.99

SMILES | inhibition [1] [%] | inhibition [2] [%] | inhibition [3] [%]
O=C(/C=C/c1ccc(C(F)(F)F)cc1)N1CCC(CCN2CCC(c3c[nH]c4ccccc34)CC2)CC1 | 16.8 | 9.28 | 3.39
CC(C)CC(C)NC(=O)C1Cc2c([nH]c3ccc(F)cc23)C2(CCN(Cc3ccccc3)CC2)N1 (stereo not given) | 7.56 | 12.3 | 7.75
O=C(/C=C/c1ccc(Cl)c(Cl)c1)NCCCCCN1CCCC(C(=O)Nc2ccc(Cl)c(Cl)c2)C1 (stereo not given) | -0.31 | -1.19 | -0.96
NC(=O)C1CCN(Cc2ccc(-c3ccc(-c4nc5cc(C(F)(F)F)ccc5[nH]4)s3)cc2)CC1 | 4.68 | 3.12 | 4.69
COc1ccc(NC(=O)c2ccc(NC(=O)c3ccc(Cl)cc3)cc2)cc1N1CCN(C)CC1 | 4.33 | 4.66 | 3.5
CCCN1CCN(CCNc2c3ccccc3nc3ccccc23)CC1 | 96.4 | 97.2 | 94.2
O=C(/C=C/c1ccc(Cl)c(Cl)c1)NCCCCCN1CCCC(CNS(=O)(=O)c2cccc(C(F)(F)F)c2)C1 (stereo not given) | -0.87 | -0.18 | -1.57
COc1cccc(CN2CCCN(Cc3cccc(NC(=O)c4ccc(Cl)c(Cl)c4)c3)CC2)c1 | 4.43 | -0.94 | 2.19
Cc1cc(C(=O)N[C@H]2CCN(Cc3ccc(OCCCN(C)C)cc3)C2)ccc1Br | 0.17 | 0.95 | 1.98
c1cc(C2=NC3CCCCC3N2)ccc1OCCCCCOc1ccc(C2=NC3CCCCC3N2)cc1 (stereo not given) | 2.83 | 5.62 | 1.28
CC1CCCN(Cc2c(O)ccc3c(O)c(-c4nc5ccccc5s4)c(=N)oc23)C1 (stereo not given) | 3.47 | 8.25 | 0.96
CN(CCCCCN1CCC(NC(=O)Nc2ccc(Oc3ccccc3)cc2)C1)C(=O)/C=C/c1ccc(Cl)c(Cl)c1 (stereo not given) | 0 | 6.7 | -1.12
CN1CCCC1CCNc1ncc2c(-c3ccc(NC(=O)Nc4cc(C(F)(F)F)ccc4F)c(F)c3)nn(C)c2n1 (stereo not given) | -1.71 | 0.21 | -0.39
COc1cc(Cc2cnc(N)nc2N)cc(OC)c1OCCCCCN1C(=O)c2ccccc2C1=O | 3.29 | -0.4 | 0.36
CCc1cc(-c2onc(C)c2-c2cc3ccccc3o2)c(O)cc1OC | 1.25 | -1.2 | -0.24
Cc1ccc(-c2nc3ccccc3o2)cc1NCc1cc(Cc2ccccc2)ccc1O | -0.71 | -0.23 | -0.6
COc1cc(CNCCCCCCNCc2cc(OC)c(OC)c3ccccc23)c2ccccc2c1OC | 4.44 | 4.27 | 3.2
CC(=O)Nc1ccc(C(=O)Nc2ccc(-c3cccc(-c4nc5ccccc5[nH]4)c3)cc2)cn1 | 0.89 | 0.79 | -0.56
Cc1nc(C)c(-c2ccc(Oc3ccc(Cl)cc3Cl)cc2)c(O)c1Br | -1.34 | -0.13 | 0.66
COc1ccc2nccc([C@@H](O)CN3CCC(NC(=O)/C=C/c4cc(F)cc(NC(C)=O)c4)CC3)c2c1 | 5.61 | 2.3 | -3.44
Cc1ccc(S(=O)(=O)Nc2ccc(Nc3nccc(Nc4cccc5[nH]ncc45)n3)cc2)cc1 | 1.77 | 2.62 | 0.3
Cc1n[nH]c(C)c1C1CCN(CC2CCC(NC(=O)/C=C/c3ccc(Cl)c(Cl)c3)CC2)CC1 (stereo not given) | 4.43 | 4.25 | 5.93
